A selection: hits, their analogues and other compounds. The true share with any hit is near 5.7%.
Giardia killer: Small Molecules that selectively kill Giardia lamblia: qHTS; Giardia lamblia trophozoite viability; activity change, % at 7.66 µM, hits read low; hit rate 0.15% among 340,000; in the data active means activity change below about -80%; inconclusive means between about -30% and that limit;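 further: parasites exposed to compound for two days anaerobically before the ATP read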
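Luminescence from cellular ATP indicates surviving trophozoites (100 cells/well) following 48 hrs anaerobic compound treatment at 37 deg C; signal develops 15-30 min at room temperature.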
PI4K2A inh: qHTS for small molecular inhibitors of PI4K2A | Phosphatidylinositol 4-kinase type 2-alpha (Homo sapiens), Q9BTU6 | hit rate 0.13% among 420,000 | activity change, negative = inhibition, % at 76.9 µM | purified PI4K2A, ADP-Glo luminescence, 1 h; active compounds read low; in the data active means activity change below about -50%; inconclusive means mostly about -30% to -49%;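 further: -100% = wells without enzyme as full effect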
Target sequence (Q9BTU6 whole entry, looked up): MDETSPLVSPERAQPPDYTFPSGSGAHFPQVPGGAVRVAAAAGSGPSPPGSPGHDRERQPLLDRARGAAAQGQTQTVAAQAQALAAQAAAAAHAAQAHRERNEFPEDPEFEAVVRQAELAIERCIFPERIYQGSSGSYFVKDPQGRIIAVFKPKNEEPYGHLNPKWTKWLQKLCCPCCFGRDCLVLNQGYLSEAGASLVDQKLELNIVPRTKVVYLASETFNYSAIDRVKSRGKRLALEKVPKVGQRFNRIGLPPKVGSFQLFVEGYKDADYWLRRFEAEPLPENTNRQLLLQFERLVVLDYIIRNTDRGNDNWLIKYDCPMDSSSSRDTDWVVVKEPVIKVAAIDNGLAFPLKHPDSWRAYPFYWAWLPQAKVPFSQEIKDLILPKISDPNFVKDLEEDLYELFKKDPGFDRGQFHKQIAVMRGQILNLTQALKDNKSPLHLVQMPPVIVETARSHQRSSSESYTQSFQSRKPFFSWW
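In this quantitative HTS, ADP production by PI4K2A was quantified luminescently after 1 h at ambient temperature; 100 microM adenosine served as plate-quality control.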
A549 viability: Nrf2 qHTS screen for inhibitors: counterscreen for cytotoxicity; Potency, µM (highest dose often 46 µM), inactives show at the top dose activity change, negative = cytotoxicity, usual class: inhibitors; hit rate 0.16% among 390,000; A549 ARE-Fluc cells, CellTiter-Fluor viability, 18-24 h; AID 504648, 2011; further: potency means the concentration at half of the fitted maximal effect
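Cytotoxicity counterscreen: CellTiter-Fluor fluorescence was measured in A549 ARE_Fluc cells after 18-24 h of compound exposure in a concentration series. The subsequent BugLite luminescent read reports ARE-luciferase activity.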
Nrf2 block: Nrf2 qHTS screen for inhibitors. A549 ARE-Fluc reporter, luciferase luminescence, 18-24 h. Potency, µM (titrated, usually from 46 µM), for the others: top-dose activity change, negative = inhibition, most hits filed as inhibitors. hit rate 2.1% among 360,000. AID 504444, 2011; further: potency means the concentration at half of the fitted maximal effect; nearly all actives have a fitted effect of over 60% in size
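Two sequential reads on A549 ARE_Fluc cells exposed to compound for 18-24 h: a CellTiter-Fluor fluorescence read for viability, then a luciferase luminescence read for Nrf2/ARE activity.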
KB-3-1 tox: qHTS assay for MDR1-selective chemotherapeutics: Primary screen using the parental adenocarcinoma cell KB-3-1; KB-3-1 viability, CellTiter-Glo ATP luminescence, 72 h; Potency, µM (titrated, usually from 46.1 µM), usual class: cytotoxic; hit rate 1.4% among 400,000; AID 1347075, 2019; further: potency means the concentration at half of the fitted maximal effect; nearly all actives have a fitted effect of over 60% in size
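Cells are dispensed, compounds pinned in, plates held at 37 °C for 72 h, then CellTiter-Glo is added and luminescence read after 10 minutes. Cell line: parental KB-3-1 in phenol-red-free DMEM, 10% FBS.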
KB-V1 MDR tox: qHTS assay for MDR1-selective chemotherapeutics: Primary screen using the drug-selected MDR subline cells KB-V1 | KB-V1 MDR cells viability, CellTiter-Glo, 72 h | Potency, µM (titrated, usually from 46.1 µM), most hits filed as cytotoxic | hit rate 3.4% among 400,000 | AID 1347076, 2019; further: potency means the concentration at half of the fitted maximal effect; nearly all actives have a fitted effect of over 60% in size
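KB-V1 cells (P-gp-expressing MDR subline of KB-3-1) in phenol-red-free DMEM with 10% FBS were exposed to library compounds over a concentration series for 72 h at 37 degrees C. Viability read by CellTiter-Glo luminescence; concentration-effect curves fitted after normalization.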
Starred values were filed as active, the others as inactive; i = inactive; u = inconclusive; x = not tested or not shown. Unless noted, the call rests on the fitted dose curve; in most records, active means well fitted curve in the direction sought with a large enough effect; inconclusive means small, poorly fitted or top-dose-only effect, or another doubt; inactive means no such curve, though single readings can be large; an effect the other way counts as inactive or inconclusive. Unless noted, on the % scale 0 is the no-effect control and ±100 the full control effect.

SMILES	Giardia killer	PI4K2A inh	A549 viability	Nrf2 block	KB-3-1 tox	KB-V1 MDR tox
CN(C)c1ccc(C=O)c(F)c1	x	x	x	x	i	i
Cc1[nH]n2c(=O)cc(-c3ccccc3Cl)nc2c1-c1ccccc1	x	0.5	-18.0%	18.4µM*	6.51µM*	i
CCOC(=O)c1[nH]c(C)c(C(=O)NCc2ccc(Cl)cc2)c1C	7.8	7.3	-1.9%	-7.5%	i	23.1µM*
COc1ccc(C(CNC(=O)c2cccc(S(=O)(=O)Nc3cccc(C)c3)c2)N2CCOCC2)cc1 (stereo not drawn)	-17.0	-1.5	3.8%	-13.6%	i	20.6µM*
N#Cc1c(NC(=S)NC(=O)c2ccccc2)sc2c1CCCC2	0.4	-1.1	-9.9%	18.0%	i	i
Cc1ccc(C(=O)CSC2=C(C#N)C(c3ccco3)CC(=O)N2)c(C)c1 (stereo not drawn)	8.0	0.9	-4.6%	-14.6%	i	14.6µM*
O=C(Nc1nc(-c2ccccn2)cs1)c1ccc(Cl)s1	-26.0	0.0	u	2.59µM*	u	u
S=c1[nH]nc(-c2ccccc2)n1/N=C/c1ccc(-c2ccccc2Cl)o1	-19.5	-4.8	u	13.1%	i	13µM*
CC(C)C(=O)NNC(=O)CN1CCN(c2nc(-c3ccccc3)cs2)CC1	8.2	-0.1	0.4%	-14.1%	i	i
COC(=O)[C@]12CCCCC=C1N(Cc1ccc3c(c1)OCO3)C(=O)[C@H](CC(=O)NCc1cccc3ccccc13)C2	x	-2.9	x	x	u	23.1µM*
COc1ccc(NCc2cc3cc(OC)ccc3[nH]c2=O)cc1	6.4	-3.6	-0.3%	-27.8%	i	18.4µM*
O=C(CCn1nnc(-c2cccs2)n1)N1CCCCC1	x	-3.1	x	x	x	x
CC(C)OCc1cc(CN2CCN(c3cccc(C(F)(F)F)c3)CC2)c(O)c2ncccc12	x	-1.3	-25.1%	16.4µM*	x	x
CCOC(=O)C1CCCN(C(=O)c2sc3nc(-c4ccc(F)cc4)cn3c2C)C1 (stereo not drawn)	-10.2	1.0	10.1%	2.6%	i	u
Cc1cccc2cc(C#N)c(NCCCn3ccnc3)nc12	2.9	-1.0	u	-7.8%	i	14.6µM*
Cn1c(=O)c2c(nc(CCC3CCCC3)n2C)n(C)c1=O	-5.7	1.7	7.6%	-11.6%	i	i
Cc1nc(NCCc2ccccc2)c2oc3ccccc3c2n1	-17.6	-3.5	-17.2%	u	u	23.1µM*
Cc1nn2c(-c3ccccc3)nnc2c2ccccc12	-8.3	-2.2	-2.1%	u	u	5.8µM*
COc1cccc(NC(=O)NCc2ccccc2F)c1	-10.3	6.3	1.5%	19.0%	i	i
CCOC(=O)[C@]12CCCCC/C=C\1N(Cc1ccc(OC)cc1)C(=O)[C@H]2CC(=O)NCc1cccc(C(F)(F)F)c1	x	-0.5	x	x	x	x
Cc1c(Cl)c([N+](=O)[O-])nn1CCCC(=O)Nc1c(Cl)cccc1Cl	-3.3	3.8	-1.2%	-4.9%	i	7.31µM*
CC(C)OP(=O)(O)C(C)NC(=O)OCc1ccccc1 (stereo not drawn)	x	-0.3	x	x	x	x
CC(=NNC(=S)N1CC2CCC(CC2)C1)c1cnccn1	0.4	-0.1	u	u	u	u
COc1ccc(Cl)cc1Cn1c(C)c(C(=O)NCc2ccc(F)cc2)sc1=O	x	3.3	x	x	u	14.6µM*
CN(Cc1ccccc1)S(=O)(=O)c1ccc(C(=O)Nc2nnc(C3CC3)o2)cc1	1.4	-3.3	-3.9%	u	u	u
SMILES	Giardia killer	PI4K2A inh	A549 viability	Nrf2 block	KB-3-1 tox	KB-V1 MDR tox
Cc1onc(-c2ccccc2)c1C(=O)Nc1nnc(C(C)C)s1	4.6	1.4	-1.0%	-1.4%	i	i
COc1ccc2nc(SCC(=O)N3CC(=O)Nc4ccccc43)c(C#N)cc2c1	-1.6	2.1	-21.6%	-17.4%	2.59µM*	u
COc1cc(C2c3c(oc4ccccc4c3=O)C(=O)N2Cc2ccco2)ccc1O (stereo not drawn)	2.5	5.4	5.5%	8.5%	i	i
Cc1ccc(NC(=O)c2ccc([N+](=O)[O-])s2)cc1S(=O)(=O)N1CCOCC1	u	-26.6	u	u	18.4µM*	i
COc1cc(NC(=O)C2CCCN(S(=O)(=O)c3ccc(C)c(C)c3)C2)cc(OC)c1 (stereo not drawn)	x	2.7	x	x	x	x
O=C1NC(c2cccc(OCc3ccccc3)c2)Nc2ccccc21 (stereo not drawn)	-15.5	0.4	-14.0%	8.6%	0.581µM*	0.651µM*
CC(OP(=O)(O)C(NC(=O)[C@H](Cc1ccc(O)cc1)NC(=O)OC(C)(C)C)C(C)C)C(=O)O (stereo partly drawn)	x	0.8	x	x	x	x
COc1cccc(/C=N/Nc2nc3ccccc3n3cnnc23)c1O	15.3	-4.1	0.9%	u	u	6.51µM*
Cc1ccc(NC(=S)N/N=C/c2c(Cl)cccc2Cl)c(C)c1	-12.2	0.6	-3.2%	u	0.581µM*	1.16µM*
CCCn1c(C)cc(C(=O)CSc2nc3nc(C)cc(C)n3n2)c1C	-4.3	-0.1	-4.6%	-16.9%	i	6.51µM*
CC(C)[C@H]1COc2c3ccccc3nn21	x	-6.2	x	x	x	x
Cc1ccc(NC(=O)c2ccccc2NS(=O)(=O)c2ccc(Cl)s2)cc1S(=O)(=O)N1CCOCC1	-6.6	2.9	u	23.1µM*	i	20.6µM*
COc1ccc(NC(=O)N2CCC(c3nc(-c4cccs4)no3)CC2)cc1	7.5	-5.8	12.5%	22.5%	i	6.51µM*
Cc1ccc(-c2nc(CS(=O)(=O)CC(=O)N3CCc4ccccc4C3)c(C)o2)cc1	-5.7	-2.4	u	u	18.4µM*	u
CCOC(=O)c1cccc(NC(=O)CN(C)S(=O)(=O)c2ccc(Br)s2)c1	x	-3.4	x	x	x	x
Cc1cc(C)cc(OCC(=O)N/N=C/c2ccc([N+](=O)[O-])o2)c1	-87.8*	-0.9	u	20.6µM*	i	u
C[C@H]1[C@H](NC(=O)c2ccc(Cl)cc2)CC[C@@]23CCCN2C(=O)CCC[C@@H]13	x	-3.2	x	x	x	x
O=C(Oc1cccc(/C=N/Nc2nc(Nc3ccccc3)nc(N3CCOCC3)n2)c1)c1ccco1	17.0	2.0	22.3%	-14.8%	i	14.6µM*
CC(C)C(c1nnnn1C1CCCC1)N1CCOCC1 (stereo not drawn)	2.3	-5.7	-2.2%	-8.9%	i	i

Bioassay records deposited in PubChem by National Center for Advancing Translational Sciences (NCATS).
